Compound activity (PubChem BioAssay)
In the library only some 1.5% were active in any assay of this set; here they are far more common.
PINK1 expr mod = PINK1 expression modulation | Potency, µM (series often up to 76.6 µM), inactives show at the top dose activation (PINK1 increase), most hits filed as activators | AID 624263 | 410,000 tested, 0.2% active | PINK1 immunofluorescence, high-content cytometry, 24 h; active means well fitted activation curve with a large enough effect; inconclusive means small, poorly fitted or top-dose-only effect; cell line not stated here; further: potency means the concentration at half of the fitted maximal effect; % of control where 0% means no effect; nearly all actives have a fitted effect of over 65% in size
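Cells are seeded, rested 12 hours, then given compound at five concentrations or DMSO for 24 hours. After fixation, blocking and antibody staining, PINK1 amount and mitochondrial localization are scored; CCCP serves as control.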
BRCA1 expr act = increases BRCA1 expression. MCF7-BRCA1-FFLuc reporter, luminescence, 48 h; response scale: scaled: vehicle 0%, 10 µM genistein 100%. Potency, µM (doses to about 46.1 µM), for the others: at the highest dose activation, most hits filed as activators. 380,000 tested, 1.1% active; further: potency means the concentration at half of the fitted maximal effect; nearly all actives have a fitted effect of over 80% in size
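Compounds are tested at multiple concentrations on MCF7 BRCA1-luciferase reporter cells seeded at 2000 per well; after 48 h, a single luminescence end-point is taken and curves fitted to the normalized data.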
TCR act = activates T cell receptor signaling. primary human leukocytes, anti-CD3, IL-2 HTRF, 48 h. Potency, µM (series often up to 9.22 µM), for the others: at the highest dose activation of IL-2 secretion, hits mostly activators. 330,000 tested, under 10 active. AID 504894; further: % of control where 0% means no effect
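Compounds are tested in HTS on primary human leukocytes co-incubated with a-CD3 beads for 48 hr. IL-2 output is measured by time-resolved FRET.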
pAkt inh = Akt phosphorylation inhibition; activity change, % for hits at 50 µM; Neuro2A IGF-stimulated pAkt S473 HTRF, 20 min; stronger effect = lower value; 360,000 tested, 0.32% active; in the data active means activity change below about -80%; inconclusive means mostly about -51% to -80%; further: on the % scale 0 is the no-effect control and ±100 the full control effect
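Single-point screen (50 µM final compound) in Neuro2A cells stimulated 20 min with 6 nM IGF at 37 deg C. After lysis, Ser473-phosphorylated Akt read by HTRF (ex 330 nm, em 615/665 nm) as the 665/615 ratio.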
* hit, by the source's call; i = inactive; u = inconclusive; x = no result given; [ ] = remark or other dose. Unless noted, the call rests on the fitted dose curve; in most records, active means well fitted curve in the direction sought with a large enough effect; inconclusive means small, poorly fitted or top-dose-only effect, or another doubt; inactive means no such curve, though single readings can be large; an effect the other way counts as inactive or inconclusive.

SMILES	PINK1 expr mod	BRCA1 expr act	TCR act	pAkt inh
CN1N=C(C(=O)N2CCOc3ccc(CN4CCCC(C(=O)c5cccnc5)C4)cc3C2)CCC1=O (centres undefined)	-1%	x	x	x
CCCC(=O)N(CCN1CCOCC1)c1nc2cc(C)c(C)cc2s1	3%	4µM*	-3%	i
Oc1ccc(/C=C/c2cc(O)cc(O)c2)cc1	-1%	13µM*	2%	i
O=C1CC(c2ccc(F)cc2)Cc2nc(NCc3ccco3)ncc21 (centres undefined)	15%	2%	2%	-84%*
O=C(NCCc1ccc(F)cc1)Nc1ccc2c(c1)OCO2	-1%	13µM*	-4%	i
CCCCN(C)C(=O)c1cc2cc3cc(OC)ccc3nc2o1	1%	6.3µM*	2%	i
Cc1ncc2c(c1CNC(=O)c1ccc3c(c1)OCO3)CCN(C(=O)c1cn3ccccc3n1)C2	0%	x	x	x
CNc1cc(CS(=O)c2ccccc2)nc(-c2ccccc2)n1 (centres undefined)	-1%	5%	1%	-123%*
COc1cccc(C(=O)Nc2ccccc2-c2nnc(-c3ccc(C(C)(C)C)cc3)o2)c1	-5%	10%	x	x
CN(C)c1nc(N(C)C)nc(N(C#N)CCOc2ccccc2)n1	2%	-29%	-1%[46.1 µM]	-111%*
COc1ccc2c(CN(C)Cc3ccccc3)cc(=O)oc2c1	0%	5µM*	x	i
COC(=O)C1CCCCN1Cc1nc(N(C)C)c2ccccc2n1 (centres undefined)	-1%	x	x	x
Cc1ccc(Nc2ccc3cc(S(=O)(=O)N4CCC(C)CC4)ccc3n2)c(Cl)c1	-1%	x	x	x
C[C@H]1CCC(=O)N(CCSc2ccc(Br)cc2)CC1	2%	u	-1%	i
N#Cc1cccc(-c2nccc(-n3ccnc3)n2)c1	0%	x	x	x
Cc1ccc(C(=O)Nc2ccc(C(F)(F)F)n(C)c2=O)cc1	-3%	15%	-8%	i
O=C1c2cccnc2C(O)N1Cc1ccccc1 (centres undefined)	3%[38.3 µM]	4%	-5%	i
Cc1ccc(NC(=O)c2ccccc2NS(=O)(=O)c2ccc(Cl)s2)cc1	20µM*	-80%	0%[46.1 µM]	i
Cc1ccc(-c2noc(CN3CCCCC3)n2)cc1	2%	2.5µM*	-1%	i
CCc1cccc(C)c1NC(=O)CC(C)(C)CC(=O)O	0%	1%	-6%	i
Cc1cccc(N(CC(=O)NC(C)c2ccccc2)S(=O)(=O)c2ccccc2)c1C (centres undefined)	3%	-43%	x	x
CCOc1ccc(/C=N/N(C)c2ccccc2)cc1OC	2%	4.5µM*	-1%	i
COc1ccc(C)c2sc(=NC(=O)c3ccc(C(C)=O)cc3)n(C)c12	2%	0.79µM*	-4%	i
CCOC(=O)c1cc(-c2ccccc2)n(CC(=O)Nc2ccc(CC)cc2)c1C	3%	x	x	x
O=C(OCc1ccccc1)N1CCC2CC1c1cc(-c3ccccc3)ccc12 (centres undefined)	4%	19%	-2%	i
SMILES	PINK1 expr mod	BRCA1 expr act	TCR act	pAkt inh
O=C1c2ccccc2S(=O)(=O)N1CC1CC(c2ccccc2)=NO1 (centres undefined)	0%	11µM*	8%	x
COc1cc(N(C)C)ccc1/C=C/c1ccnc2ccccc12	4%	u	x	x
COC(=O)c1ccccc1C(=O)N1CCc2c(cnc(C)c2CNC(=O)c2ccccc2F)C1	0%	x	x	x
CC(=O)c1ccc(OCc2cc(C(=O)N(C)CCOc3ccc(C)cc3)no2)cc1	0%	4µM*	5%	i
Nc1ccccc1C#Cc1ccc2[nH]ccc2c1	7%	10µM*	-2%	i
O=C(Nc1ncc([N+](=O)[O-])s1)c1cccc([N+](=O)[O-])c1	14µM*	29%	3%	i
c1ccc(SCc2nc(-c3ccccn3)no2)cc1	0%	7.1µM*	4%	x
COC(=O)C1=C(C)C(c2ccc(OC)cc2OC)NC(=O)N1 (centres undefined)	-1%	1%	1%	-117%*
Cc1nn(-c2ccc(Cl)nn2)c(=O)c2ccccc12	1%	11µM*	-85%	i
Cc1cc(N2CCC(C)CC2)nc(NCc2ccccc2)n1	35µM*	-27%	-3%[46.1 µM]	i
N#C/C(=C(/O)CN1CCN(c2ccccc2F)CC1)c1nc(-c2ccc(Cl)cc2)cs1	x	-25%	-4%	i
CCN(CC)C(=O)CCCSc1nnc(Nc2ccccc2F)s1	1%	4.5µM*	2%	i
Cc1cc(C)c(C#N)c(SCc2ccc(C#N)cc2)n1	13%	-12%	-5%	-92%*
CCc1ccc2c(COC(=O)c3n[nH]c4ccccc34)cc(=O)oc2c1	4%	-2%	4%	i
CCN(CC)S(=O)(=O)c1cc(C(=O)Nc2ccc(Cl)cn2)ccc1C	-1%	u	-5%	-114%*
CCOC(=O)c1ccc(NC(=O)C(=O)NCC2CCCO2)cc1 (centres undefined)	3%	u	11%	-108%*
COc1ccc(NC(=O)c2cc3ccccc3[nH]2)cc1	-1%	u	x	i
N#Cc1ccc(C(=O)NC2=NCCS2)cc1	0%	u	-3%	i
CC1CCCC(NC(=O)Cn2cc3c(n2)CCCCC3)C1C (centres undefined)	4%	4%	0%	i
O=C1CC(CC(=O)N2CC3CCCC2C3)(c2cccc(F)c2)C(=O)N1Cc1cccnc1 (centres undefined)	0%	x	x	x
O=c1cc(-c2ccccc2)oc2ccccc12	0%	16%	-2%	i
Cc1ccccc1CN1CCc2nnc(C(C)NC(=O)c3cc(F)ccc3F)n2CC1 (centres undefined)	0%	x	x	x
Cc1ccc(-c2nc3ccccc3s2)cc1NC(=O)c1cc(-n2cnnc2)ccc1Cl	3.5µM*	0%	x	i
O=C(NCCc1c[nH]c2ccccc12)c1ccc([N+](=O)[O-])cc1	-1%	u	4%[46.1 µM]	i
c1ccc(CCCc2nc(-c3ccccn3)no2)cc1	2%[38.3 µM]	7.1µM*	10%	i
SMILES	PINK1 expr mod	BRCA1 expr act	TCR act	pAkt inh
Cc1ccc(C)c(CNC(=O)Nc2ccccc2)c1	7%	7.1µM*	1%	i
COC(=O)c1ccc(C(=O)NCC2Cc3cccc(-c4ccc(C(=O)OC)cn4)c3O2)cc1 (centres undefined)	-1%	x	x	x
Cc1nn(-c2ccc(F)cc2)c(C)c1CNC(=O)c1ccc(-n2cc(NC(=O)c3ccoc3)cn2)cc1	2%	x	x	x
CC(C)(CNC(=O)c1cnn(-c2nccc(-c3cccs3)n2)c1C1CC1)N1CCOCC1	2%	x	x	x
COc1ccc(CN2Cc3ccccc3OC(c3ccccc3OC)C2)c(O)c1 (centres undefined)	0%	x	x	x
c1ccc(-c2noc(CC3CCCCC3)n2)nc1	4%	7.1µM*	10%	i
CCCn1cnc2cc(NCc3ccc(Br)cc3)ccc21	-1%	46%	4%	i
Cc1ccc(-c2cc(C(=O)NCc3ccco3)no2)cc1	2%[38.3 µM]	4µM*	0%	x
COc1ccccc1NC(=O)Nc1ccc2c(c1)CCC2	1%	2.8µM*	2%	i
Cn1c(CN2CCCC2)nc2cc(NC(=O)c3ccco3)ccc21	x	5.6µM*	-1%	i
